Compounds with a hit are over-represented: about 8% of the library has one in this group of screens.
MCF10A rereplic: DNA re-replication induction in MCF 10a cells | hit rate 2.9% among 350,000 | MCF 10A DNA re-replication, Hoechst nuclear intensity, 48 h | Potency, µM (doses to about 46.1 µM), usual class: activators | AID 624296; note: nearly all actives have a fitted effect of over 50% in size
HT1080NT lethal: kills 2HG-producing HT-1080-NT fibrosarcoma cells. HT-1080-NT fibrosarcoma viability, CellTiter-Glo ATP luminescence, 48 h. Potency, µM (doses to about 46.1 µM), most hits filed as cytotoxic. hit rate 1.6% among 360,000. AID 686970;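 note: NT is the 2HG producing partner of a matched IDH1 knockdown line; nearly all actives have a fitted effect of over 55% in size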
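Compounds were tested in concentration-response format on HT-1080-NT cells for 48 hours at 37 degrees C. Cell viability came from CellTiter-Glo luminescence; curves were classified by r2, response magnitude and activity.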
HT1080 IDH1KD tx: HT-1080 IDH1 knockdown cell toxicity (counter line) | HT-1080 IDH1 knockdown viability, ATP luminescence, 48 h | Potency, µM (titrated, usually from 46.1 µM), most hits filed as cytotoxic | hit rate 2% among 360,000
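% activity derives from luminescence (CellTiter-Glo), normalised to DMSO and no-cell wells. HT-1080-IDH1KD cells, 750/well, had 48 h compound exposure at 37 °C.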
KB-V1 cytotox: KB-V1 MDR subline cytotoxicity | KB-V1 MDR cells viability, CellTiter-Glo, 72 h | Potency, µM (doses to about 46.1 µM), hits mostly cytotoxic | hit rate 3.4% among 400,000; note: nearly all actives have a fitted effect of over 60% in size
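KB-V1 cells (P-gp-expressing MDR subline of KB-3-1) in phenol-red-free DMEM with 10% FBS were exposed to library compounds over a concentration series for 72 h at 37 degrees C. Viability read by CellTiter-Glo luminescence; concentration-effect curves fitted after normalization.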
KB-3-1 tox: kills parental KB-3-1 adenocarcinoma cells. KB-3-1 viability, CellTiter-Glo ATP luminescence, 72 h. Potency, µM (doses to about 46.1 µM), most hits filed as cytotoxic. hit rate 1.4% among 400,000. AID 1347075; note: nearly all actives have a fitted effect of over 60% in size
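Luminescent ATP read-out (CellTiter-Glo) measures survival of drug-naive KB-3-1 cells after 72 h compound exposure at 37 °C. Titration series was screened from lowest to highest concentration, with DMSO vehicle plates as background controls.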
SW480 rerep: DNA re-replication induction in SW480 cells | SW480 DNA re-replication, Hoechst DNA content imaging, 48 h | Potency, µM (top dose mostly 46.1 µM), actives largely listed as activators | hit rate 1.8% among 340,000; note: nearly all actives have a fitted effect of over 55% in size
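Quantitative HTS format with DMSO vehicle controls; 48 hr drug incubation at 37 C, then 40 min Hoechst staining and scanning imager measurement at 405 nm excitation.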
Numbers stand for hits; – = inactive; ? = inconclusive; · = no result given; [ ] = remark or other dose. Calls come from the whole dose curve; as a rule, active = well fitted curve in the direction sought with a large enough effect; inconclusive = small, poorly fitted or top-dose-only effect, or another doubt; inactive = no such curve, though single readings can be large; an effect the other way counts as inactive or inconclusive.

SMILES | MCF10A rereplic | HT1080NT lethal | HT1080 IDH1KD tx | KB-V1 cytotox | KB-3-1 tox | SW480 rerep
CCCN(CC(=O)Nc1cccc(Br)c1)CC(=O)Nc1ccc(F)c(F)c1F | ? | ? | ? | ? | ? | –
c1ccc2nc3c(cc2c1)CCCCCC3 | – | – | – | – | – | –[9.22 µM]
Cc1[nH]n(-c2ccccc2)c(=O)c1N=Nc1nccs1 | ? | 11µM | 4µM | ? | – | ?
CCOc1ccc(C(=O)C2CCN(CC(=O)Nc3ccccc3N3CCOCC3)CC2)cc1 | 7.31µM | ? | ? | ? | – | ?
CN(C)CCCn1c2c(c(SCC(=O)Nc3ccc4c(c3)OCCO4)nc1=O)CCCC2 | · | – | – | – | – | ·
CC(C)(C)C(=O)Nc1ccc2c(c1)C(=O)C(=O)c1ccccc1-2 | · | 0.79µM | 0.79µM | · | · | ·
CN(Cc1ccccc1)C(=O)C1CCN(S(=O)(=O)c2cccc3nsnc23)CC1 | – | – | – | ? | – | 21µM
CC(=O)n1cc(/C=N/NC(N)=S)c2ccccc21 | – | – | – | 5.2µM | ? | –
CCOC(=O)C1CCCN(C(=O)c2ccc(Cn3c(=S)[nH]c4cc(C(=O)OC)ccc4c3=O)cc2)C1 (stereo not given) | 16µM | – | – | ? | – | ?
Cc1ccc(S(=O)(=O)c2nnn(CC(=O)Nc3ccccc3C)c2N)cc1 | · | · | · | ? | 16.4µM | ·
O=C(CCC1CCCC1)Nc1ccccc1-c1ccccc1 | – | – | – | 18µM | – | –
O=C(NC1CCCC1)C(c1ccc(F)cc1)N(Cc1ccccc1Cl)C(=O)CCl (stereo not given) | ? | ? | ? | 15µM | ? | ?
Cc1cc(NO)nc(-c2ccc(Br)cc2)n1 | – | 10µM | – | – | – | –
COc1ccc(C(=O)CSc2nnc(-c3ccccn3)n2Cc2ccco2)cc1 | – | – | – | 18.4µM | – | –
CCn1c(/C=C/c2ccccc2C)nc2ccccc2c1=O | ? | – | – | – | – | –
CCC(=O)Nc1cccc(C(=O)/C=C/c2ccc(F)cc2)c1 | ? | – | ? | – | ? | 10µM
O=C(NCc1ccccc1Cl)c1ccc(CSCc2ccccc2Cl)o1 | · | · | · | – | – | ·
COCCCNC(=O)c1c(N)n(/N=C/c2ccccn2)c2nc3ccccc3nc12 | ? | – | – | 5.2µM | – | ?
COc1ccc(C2=CC(=O)OC(C)(c3ccccc3)O2)cc1 (stereo not given) | ? | – | – | 16µM | – | ?
O=Cc1ccc2noc(-c3ccc(Cl)cc3)c2c1 | – | – | – | 23µM | ? | ?
Cc1cc(C)nc(SCC(=O)NC2=NN=C(c3ccc(Br)cc3)CS2)n1 | – | 22µM | 16µM | – | ? | ?
CCOc1ccccc1C(=O)Nc1ccc2nc(N3CCN(c4ncccn4)CC3)cc(C)c2c1 | 8.2µM | ? | ? | 8.2µM | 15µM | ?
Oc1c(Cl)cc(Cl)cc1/C=N/c1nc(-c2ccc(Cl)cc2)cs1 | ? | – | – | – | – | –
COc1ncc(-c2c(-c3ccccc3OC)sc3ccccc23)cn1 | · | ? | 16µM | – | ? | ·
CCN(CC)C(=O)Oc1ccc2c(=O)c(-c3ccc(OC)cc3)c(C)oc2c1 | ? | – | – | 9.2µM | – | –
SMILES | MCF10A rereplic | HT1080NT lethal | HT1080 IDH1KD tx | KB-V1 cytotox | KB-3-1 tox | SW480 rerep
C=C(Cl)COc1ccc2c(CCCC)cc(=O)oc2c1 | – | – | – | – | – | –
COc1cc(OC)cc(C(=O)NCCNc2nc3cc(C)cc(C)c3cc2C#N)c1 | 16µM | – | – | – | – | ?
Cc1ccc2nc(C)c3c(c2c1)COC3 | – | – | – | ? | – | –
CCOc1cc(/C=N/NC(=O)c2ccc(NC(=O)C3CC3)cc2)ccc1O | – | – | – | – | – | –
COc1ccccc1C=C1SC(=S)NC1=O | – | – | – | – | – | –
CCn1nc(C)c(NS(=O)(=O)c2ccc(C)cc2)c1C | – | – | – | 16.4µM | ? | –
COCCc1nn2c(=O)cc(COC(=O)COc3ccc(F)cc3)nc2s1 | · | · | · | – | ? | ·
COc1ccc(CN2C(=O)CS(=O)CC2=O)cc1OC | – | – | – | – | – | –
COc1ccccc1NS(=O)(=O)c1ccc(N/N=C(\C)C(C)C)c([N+](=O)[O-])c1 | – | – | – | 12µM | ? | –
CSc1oc(-c2ccccc2)nc1S(=O)(=O)c1ccc(C)cc1 | – | – | – | 20.6µM | – | –
COc1cc(CNc2ccc(O)cc2)cc(Br)c1OCc1ccccc1 | 23µM | ? | – | – | – | ?
COc1ccc2oc(=O)c(-c3nc(C)cs3)cc2c1 | – | –[9.24 µM] | – | – | ? | –
Cc1ccc(NC(=O)c2sc3nc4c(c(-c5ccco5)c3c2N)CCC4)cc1 | 1.78µM | – | – | – | – | –
O=C(NCc1ccccc1Cl)C1CCN(c2cnccn2)CC1 | 0.52µM | – | – | – | – | –
O=C(Cc1ccc2c(c1)CCCC2)Nc1ccc2ccccc2c1 | ? | – | – | – | – | –
Cc1cc(C)c(NC(=O)CCS(=O)(=O)c2cc3c(cc2Cl)NC(=O)CO3)c(C)c1 | · | · | · | – | – | ·
Cc1ccc(C2C(C(=O)c3cc4ccccc4o3)=C(O)C(=O)N2c2cc(C)on2)cc1 (stereo not given) | 9.2µM | – | – | – | – | ?
COc1ccc(N(CC(=O)NC(C)c2ccccc2)S(=O)(=O)c2c(C)nn(C)c2C)cc1 (stereo not given) | · | · | · | – | – | ·
CCOC(=O)C(C)Oc1cccc2c(=O)n(CC(=O)Nc3ccc4c(c3)OCCO4)ccc12 (stereo not given) | – | – | – | – | – | –
Cc1cccc(Cn2c(=O)n(Cc3ccccc3)c(=O)c3sc4ccccc4c32)c1 | · | · | · | – | – | ·
Cc1cccc(OCC(=O)Nc2ccc(Cl)c(-c3nc4ncccc4o3)c2)c1C | · | · | · | – | – | ·
Cc1ccc(CCNC(=O)c2cc(C)nc3c2c(C)nn3-c2ccc(C)cc2)cc1 | · | · | · | – | – | ·
Cc1cc(C)c2c(N)c(C(=O)NN)sc2n1 | ? | – | – | – | – | ?
Cc1cc(N)c2cc(NC(=O)Nc3ccc4nc(C)cc(N)c4c3)ccc2n1 | – | · | · | · | · | –

Source: PubChem BioAssay
